# Screens (PubChem)
# Only some compounds are listed: those with a hit (about 2.4% of all), similar ones and a draw of the others.
# 12-LOX inh = ALOX12 (human) lipoxygenase inhibition; P18054; purified 12hLO, xylenol orange hydroperoxide absorbance; Potency, µM (top dose mostly 108 µM), for inactives: at the highest dose activity change, negative = inhibition, usual class: inhibitors; 580,000 compounds, 1.1% hits; AID 1671190; note: % is set by controls: 0 for no effect and ±100 for the full control effect
#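 Hydroperoxide product was detected by ferrous iron/xylenol orange as the 573 to 405 nm absorbance ratio. Arachidonic acid at 40 uM (final) was turned over for 30 min at room temperature by 150 nM human 12hLO, pH 7.0 Hepes buffer, after 15 min compound preincubation.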
# ClpP mod = qHTS Assay for Activators of ClpP; purified B. subtilis ClpP, FRET peptide cleavage, 20 min; Potency, µM (highest dose often 57.5 µM), inactives show top-dose activity change, negative = active; 340,000 compounds, 1.9% hits; active = well fitted falling curve with a large enough effect; inconclusive = small, poorly fitted or top-dose-only effect; inactive = no such curve, though single readings can be large or run the other way; note: the source files actives as falling curves though it sought activators and does not explain the sign; nearly all actives have a fitted effect of over 65% in size
#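 ClpP 10 microg/mL final, pH 8 Tris/KCl buffer with BSA, glycerol, Tween-20; compound pinned in; FRET-FV substrate; RT 20 min; Ex320/Em430; ΔFRET vs ADEP 5.8 microM, DMSO, no enzyme.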
# Rango-impB inh = inhibitors of Rango-importin beta complex formation. Q14974. Rango CFP/YFP FRET sensor + importin beta, 45 min. Potency, µM (series often up to 92.2 µM), for the others: top-dose inhibition of complex formation. 340,000 compounds, 0.031% hits. AID 540263; calls by dose curve;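 note: 0% = DMSO wells and 100% = buffer wells lacking importin beta; nearly all actives have a fitted effect of over 15% in size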
# Target sequence (Q14974 whole entry, looked up): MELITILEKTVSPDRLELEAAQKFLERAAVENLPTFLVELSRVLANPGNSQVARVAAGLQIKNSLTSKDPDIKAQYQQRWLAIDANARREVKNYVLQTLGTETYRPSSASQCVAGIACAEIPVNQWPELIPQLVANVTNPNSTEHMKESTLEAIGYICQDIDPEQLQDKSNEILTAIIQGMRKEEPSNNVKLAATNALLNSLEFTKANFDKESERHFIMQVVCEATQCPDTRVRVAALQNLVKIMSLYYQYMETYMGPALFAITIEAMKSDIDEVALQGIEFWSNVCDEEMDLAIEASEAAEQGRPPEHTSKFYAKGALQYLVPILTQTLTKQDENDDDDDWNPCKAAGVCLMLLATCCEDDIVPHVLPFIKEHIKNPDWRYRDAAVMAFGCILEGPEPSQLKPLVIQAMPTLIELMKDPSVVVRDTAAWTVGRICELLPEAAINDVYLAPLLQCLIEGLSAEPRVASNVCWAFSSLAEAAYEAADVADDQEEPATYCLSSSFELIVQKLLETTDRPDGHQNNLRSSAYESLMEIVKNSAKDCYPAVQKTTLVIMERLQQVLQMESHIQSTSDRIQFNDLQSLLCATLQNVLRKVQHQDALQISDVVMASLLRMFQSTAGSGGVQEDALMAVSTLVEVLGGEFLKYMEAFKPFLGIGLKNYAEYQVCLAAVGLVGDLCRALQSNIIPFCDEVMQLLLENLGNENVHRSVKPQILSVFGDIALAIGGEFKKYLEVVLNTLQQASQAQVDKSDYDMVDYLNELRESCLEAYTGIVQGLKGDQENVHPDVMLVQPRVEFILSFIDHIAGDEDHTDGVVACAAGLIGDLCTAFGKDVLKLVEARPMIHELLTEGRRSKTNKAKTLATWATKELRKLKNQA
#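 Inhibition scored from the CFP 486 nm/YFP 530 nm FRET ratio 45 min after adding 0.125 microM importin beta to 50 nM Rango biosensor preincubated 5 min with compound (room temperature, PBS with DTT, Tween-20, BSA). No-importin wells as positive control.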
# TDP1 block = blocks human tyrosyl-DNA phosphodiesterase 1 | Q9NUW8 | recombinant TDP1, AlphaScreen DNA substrate cleavage | Potency, µM (titrated, usually from 130 µM), for inactives: at the top dose activity change, negative = inhibition, actives largely listed as inhibitors | 350,000 compounds, 0.28% hits | AID 485290; note: % is set by controls: 0 for no effect and ±100 for the full control effect; nearly all actives have a fitted effect of over 40% in size
#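 Signal: AlphaScreen proximity between streptavidin donor and anti-FITC acceptor beads on intact substrate. Reaction: Tdp1 1 nM, substrate 15 nM final, 5 min RT after 15 min compound preincubation.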
# Rango dissoc inh = prevents RanGTP from dissociating the Rango-importin beta complex; Biochemical FRET Rango-importin beta, RanGTP-induced dissociation; Potency, µM (highest dose often 46.1 µM), for inactives: top-dose activity change, negative = inhibition; 340,000 compounds, 0.071% hits; AID 540253; calls by dose curve; note: % of control where 0% means no effect; nearly all actives have a fitted effect of over 45% in size
#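 Rango (0.1 uM)–importin beta (0.25 uM) complex; RanGTP-RCC1 trigger; 45 min RT; CFP/YFP FRET read.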
# PTAP TSG101 blk = blocks PTAP/TSG101 interaction to inhibit HIV-1 budding; 340,000 tested, under 10 active; Potency, µM (doses to about 115 µM), inactives show at the top dose activity change, negative = inhibition, usual class: inhibitors; AID 493005; Q99816; Fluorescence polarization, FITC-PTAP peptide / Tsg101 binding; active = well fitted inhibition curve with a large enough effect in the main read-out, with a control signal flat, not every such curve was filed as active; inconclusive = small, poorly fitted or top-dose-only effect, or effect the other way, or a change in a side signal; inactive = no such curve, though single readings can be large or run the other way; note: % of control where 0% means no effect
#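 Fluorescence polarization binding of Tsg101 binding domain (10 uM final) to FITC-labeled PTAP peptide (50 nM final) in HEPES pH 7.5 buffer with NaCl, Tween 20, EDTA, TCEP. Compounds added before peptide; binding 20 min at RT.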
# * hit, by the source's call; ? = inconclusive; nt = no result given; ! = not active in a repeat; [ ] = another dose, or the depositor's remark. Unless noted, calls come from the whole dose curve; as a rule, active = well fitted curve in the direction sought with a large enough effect; inconclusive = small, poorly fitted or top-dose-only effect, or another doubt; inactive = no such curve, though single readings can be large; an effect the other way counts as inactive or inconclusive. Potency is the fitted concentration of half-maximal effect.
SMILES,12-LOX inh,ClpP mod,Rango-impB inh,TDP1 block,Rango dissoc inh,PTAP TSG101 blk
COc1ccccc1-c1coc2c(CN(C)C)c(O)ccc2c1=O,2%,5%,-1%,nt,2%,-1%
COCc1ccccc1CNC(=O)c1ccsc1,10%,nt,nt,nt,nt,nt
C=CCNC(=O)CC1Nc2c3ccccc3nc(=S)n2C1=O (stereo not drawn),18µM*,-7%,2%,0%,-27%,-2%
Cc1nccn1CC(C)CNC(=O)c1cc(-c2ccncc2)nc2ccccc12 (stereo not drawn),28%,nt,nt,nt,nt,nt
COc1ccc(N2CCN(Cc3cc(=O)oc4cc(-c5ccccc5)c(O)cc34)CC2)cc1,37%,32µM*,5%,4%,-5%,-4%
O=C1CCCC2=C1C(c1ccco1)Nc1ccc3ccccc3c12 (stereo not drawn),14%,35µM*,-6%,?,-2%,-5%
Cc1[nH]c(=O)c(C#N)c2c1CCCC2,22%,28µM*,4%,2%,-7%,-4%
CCOC(=O)COc1c(OC)cc(Cl)cc1C1Nc2ccccc2C(=O)N1c1ccc(F)cc1 (stereo not drawn),3%,32µM*,-3%,0%,-9%,-6%
COc1cccc(Nc2ccc(CN3CCC(C)(NC(C)=O)C3)cc2)c1 (stereo not drawn),-6%[176 µM],nt,nt,nt,nt,nt
CCCC(NC(=O)COc1cc2occ(-c3nncn3-c3ccccc3)c(=O)c2cc1CC)C(=O)O (stereo not drawn),-19%,nt,nt,nt,nt,nt
Cn1c(-c2ccc(-c3ccccc3)cc2)c[nH]c1=S,40µM*,13µM*,0%,14%,2%,0%
CCCOc1ccc(C(=O)NNC(=S)NC(=O)c2ccccc2)cc1,35µM*,-1%,1%,nt,-2%,-5%
COc1ccc(/C=C/C(=O)c2cccc(O)c2)cc1,-61%,nt,nt,nt,nt,nt
Clc1cc(CSc2nnnn2-c2ccccc2)cc2c1OCCCO2,-9%,nt,nt,nt,nt,nt
Cc1ccc(S(=O)(=O)c2c(N)n(CCCO)c3nc4ccccc4nc23)cc1,?,29%,?,-2%,-21%,0%
O=C(O)c1cccc(Nc2nc3ccccc3nc2NS(=O)(=O)c2ccc(Br)cc2)c1,13µM*,nt,nt,nt,nt,nt
N=c1c2c(-c3ccccc3)c(-c3ccccc3)oc2ncn1CCN1CCOCC1,0%,-22%,0%,-1%,-8%,-7%
CCSc1nc(-c2ccc(OC)cc2)ccc1C#N,0%,28µM*,0%,nt,-4%,-8%
COc1cccc(N2C(=O)OCC23CCN(Cc2c[nH]c4ccccc24)C3)c1 (stereo not drawn),20%[176 µM],nt,nt,nt,nt,nt
CC(C)=CCCC(C)CCOC=O (stereo not drawn),165%[176 µM],nt,nt,nt,nt,nt
O=C(/C=C/c1c(Cl)nc2ccccn12)N1CCN(c2ccccc2F)CC1,0%,nt,0%,0%,-7%,-4%
Cc1cccc(OCC2(CNC3CCN(C)CC3)C[C@@H](O)[C@@H](O)C2)n1 (stereo partly drawn),15%[176 µM],nt,nt,nt,nt,nt
Cc1ccsc1[C@@H]1CCN(Cc2ccc(C#CC(C)(C)O)cc2)C[C@H]1O,45µM*,nt,nt,nt,nt,nt
Fc1ccc(-[n+]2nc(Nc3ccccc3)sc2-c2ccc(OCc3ccccc3)cc2)cc1,40µM*,-1%,1%,nt,-10%,nt
Cn1cc(C(=O)N2CCC3(CC2)c2nc[nH]c2CCN3S(C)(=O)=O)cn1,3%,nt,nt,nt,nt,nt
CS(=O)(=O)Nc1cccc(-c2nc(N3CCOCC3)c3ccccc3n2)c1,?,nt,nt,4%,nt,nt
Cc1cccc(CN2CCCC(COc3ccccc3C(=O)N3CCCC3)C2)c1 (stereo not drawn),33%,nt,nt,nt,nt,nt
O=C1CN(Cc2coc(-c3ccc(Cl)cc3)n2)CCN1,-7%,nt,nt,nt,nt,nt
O=C(CC(F)(F)F)NCCc1ccccn1,0%,nt,nt,nt,nt,nt
COc1ccc2nc(N3C(=O)CC(C(C)c4ccccc4)C3=O)sc2c1 (stereo not drawn),-7%,28µM*,-3%,-3%,8%,-7%
